Results on 40 molecules are retold here after PubChem BioAssay (Tox21).

The structures appear in SMILES notation. “And” between values parts separate entries of the source, which are not always exact repeats. Equal entries are not always repeated. Inconclusive results are not listed. A call without a number means that no potency is given here. The source made the active and inactive calls. Calls come from the whole dose curve; as a rule, active = well fitted cell-killing curve with a large enough effect in the repeat runs; inconclusive = weak or mixed curves, or effect the other way; inactive = no such curve, though single readings can be large or run the other way.
Potency is the fitted concentration of half-maximal effect.

This test can be described thus: qHTS assay to identify small molecule antagonists of the glucocorticoid receptor (GR) signaling pathway - cell viability counter screen (AID 720693). Note: nearly all actives have a fitted effect of over 55% in size. As to conditions: GR-bla HeLa viability, CellTiter-Glo luminescence, 18 h, with 5 nM dexamethasone present; series mostly up to 58.5 µM. From the text: National Center for Advancing Translational Sciences [NCATS]
NIH Chemical Genomics Center [NCGC]
U.S. Environmental Protection Agency [EPA]
National Institutes of Environmental Health Sciences [NIEHS]
National Toxicology Program [NTP]
U.S. Food and Drug Administration [FDA]
The Glucocorticoid receptor (GR) is one of the members of the nuclear receptor family of ligand-dependent transcription factors. GR plays a critical role in carbohydrate, protein and lipid metabolisms and programmed cell death. CellSensor GR-bla HeLa cell line (Invitrogen) contains a beta-lactamase reporter gene under the control of the glucocorticoid response element stably integrated into HeLa cells, a cervical cancer cell line that expresses glucocorticoid receptor. The activation of the reporter gene under culture conditions can be detected by fluorescence intensity. This cell line has been used to screen the Tox21 10K compound library and to identify the compounds that inhibit the GR signaling. The cytotoxicity of the Tox21 compound library against the GR-bla HeLa cell line was tested in parallel by measuring the cell viability using CellTiter-Glo assay in the same wells.
Tox21 Assay Protocol Summary:
The GR-bla HeLa cells were dispensed at 1500 cells/5 ul/well in 1536-well black wall/clear bottom plates using a Multidrop Combi (ThermoFisher Scientific, Waltham, MA) dispenser. After the assay plates were incubated at a 37 C/5% CO2 incubator for 4 hours, 23 nL of compounds dissolved in DMSO, positive controls or DMSO only was transferred to the assay plate by a pintool station (Kalypsys, San Diego, CA), followed by addition of 1 uL of dexamethasone (5 nM, final concentration in the well). The plates were incubated at 37 C for 18 hours. After 1 uL of LiveBLAzerTM B/G FRET substrate was added using a Flying Reagent Dispenser (Aurora Discovery, San Diego, CA), the plates were incubated at room temperature (RT) for 2 hours, and fluorescence intensity was measured by an Envision plate reader (PerkinElmer, Shelton, CT). After measurement of bla assay, 3 ul CellTiter-Glo (Promega, Madison, WI) was added to measure the cytotoxicity and the plates were then incubated at RT for 30 min. The luminescence was measured using a ViewLux (Perkin Elmer) plate reader.
In general terms: qHTS replaces the single test concentration by a dilution series.
As to `C[C@]12CC[C@H]3[C@@H](CCC4=C(O)C(=O)CC[C@@H]43)[C@@H]1CC[C@@H]2OC(=O)CCC1CCCC1`, the Potency result was “inactive”.

In the case of `CCC(=O)O[C@@](Cc1ccccc1)(c1ccccc1)[C@@H](C)CN(C)C`, the Potency result was “inactive”.

`CCN1C[C@]2(COC)[C@H](O)C[C@H](OC)[C@@]34[C@@H]5C[C@@]6(O)[C@H](OC(=O)c7ccccc7)[C@@H]5[C@@](OC(C)=O)([C@@H]([C@H](OC)[C@H]23)[C@@H]14)[C@@H](O)[C@@H]6OC`: the Potency entry was “inactive”.

Consider `Oc1cc[c]([Hg][Cl])cc1`, for which the Potency was 6.74 µM (active) and 19 µM (active).

For `O=C1CN(O)C(c2ccccc2)=c2cc(Cl)ccc2=N1`, the Potency result is “inactive”.

Take `[S]=[Sb](=[S])[S][Sb](=[S])=[S]`: the Potency result is “inactive”.

`C[C@@H](CO)NC(=O)[C@@H]1C=C2c3cccc4[nH]cc(c34)C[C@H]2N(C)C1`: the Potency entry was “inactive”.

`CCCCNC(C)(C)[P+](=O)O`: the Potency result was “inactive”.

On to `CN1C(=O)CC(=O)N(c2ccccc2)c2cc(Cl)ccc21`, for which the Potency entry was “inactive”.

For `CN1CSC(=S)N(C)C1`, the Potency entry was “inactive”.

Regarding `CCCN1CCC[C@H](c2cccc(O)c2)C1`, the Potency result was “inactive”.

Consider `C[C@@H](Cc1ccccc1)N(C)C`, for which the Potency result is “inactive”.

With `C[C@]12CCC(=O)C[C@@H]1CC[C@@H]1[C@@H]2CC[C@@]2(C)[C@H]1CC[C@]2(C)O`, the Potency result was “inactive”.

For the molecule `C[C@]12CC[C@H]3[C@@H](CCC4=CC(=O)CC[C@@]43C)[C@@H]1CC[C@H]2O`, the Potency entry is “inactive”.

Turning to `Cc1ccccc1-n1c(CF)nc2ccc(N)cc2c1=O`, the Potency result is “inactive”.

For `C=CCC1([C@@H](C)CCC)C(=O)NC(=O)NC1=O`, the Potency result is “inactive”.

As for `Cc1ccccc1-n1c(C)nc2ccccc2c1=O`, the Potency entry is “inactive”.

On to `C[C@@H]1[C@H]2Cc3ccc(O)cc3[C@]1(C)CCN2C`, for which the Potency entry was “inactive”.

As to `Cc1cccc(C(C)c2cnc[nH]2)c1C` (stereo not given), the Potency entry is “inactive”.

For the molecule `c1ccc(C2(N3CCCC3)CCCCC2)cc1`, the Potency is 26800 nM (active).

Consider `CNC(=O)OCC[N+](C)(C)C`, for which the Potency entry was “inactive”.

Consider `CCC/C=C/C=C/C(=O)O[C@H]1/C(=C/C(=O)OC)C[C@H]2C[C@H]([C@@H](C)O)OC(=O)C[C@H](O)C[C@@H]3C[C@H](OC(C)=O)C(C)(C)[C@](O)(C[C@@H]4C/C(=C/C(=O)OC)C[C@H](/C=C/C(C)(C)[C@]1(O)O2)O4)O3`, for which the Potency entry is “inactive”.

With `CO[C@H]1[C@@H](O)C[C@H](O[C@H]2[C@@H](O)C[C@H](O[C@H]3[C@@H](O)C[C@H](O[C@H]4CC[C@@]5(C)[C@H](CC[C@@H]6[C@@H]5C[C@@H](O)[C@]5(C)[C@@H](C7=CC(=O)OC7)CC[C@]65O)C4)O[C@@H]3C)O[C@@H]2C)O[C@@H]1C`, the Potency was 756 nM (active).

Turning to `CC[C@H]1[C@@H]2C[C@H]3[C@@H]4N(C)c5ccccc5[C@]45C[C@@H](C2[C@H]5O)N3[C@@H]1O` (stereo not given in full), the Potency entry was “inactive”.

`CC(=O)O[C@H]1C[C@H](O[C@H]2[C@@H](O)C[C@H](O[C@H]3[C@@H](O)C[C@H](OC4CC[C@@]5(C)[C@H](CC[C@@H]6[C@@H]5CC[C@]5(C)[C@@H](C7=CC(=O)OC7)CC[C@]65O)C4)O[C@@H]3C)O[C@@H]2C)O[C@H](C)[C@H]1O[C@@H]1O[C@H](CO)[C@@H](O)[C@H](O)[C@H]1O` (stereo not given in full): the Potency was 756 nM (active).

Consider `CCCCCCCCCC(=O)O[C@H]1CC[C@H]2[C@@H]3CCC4=CC(=O)CC[C@]4(C)[C@H]3CC[C@]12C`, for which the Potency entry is “inactive”.

With `O=C(CS(=O)C(c1ccccc1)c1ccccc1)NO` (stereo not given), the Potency result is “inactive”.

Regarding `C[C@@H](N)C(=O)c1ccccc1`, the Potency result was “inactive”.

For the molecule `O=C1OC2(c3cc(Br)c(O)cc3Oc3c2cc(Br)c(O)[c]3[Hg])c2ccccc21` (stereo not given), the Potency result was “inactive”.

For `CC(=O)OC1CN2CCC1CC2` (stereo not given), the Potency result was “inactive”.

For `CC(C)[C@H]1C(=O)N2CCC[C@H]2[C@]2(O)O[C@](NC(=O)[C@@H]3C[C@@H]4c5cccc6[nH]cc(c56)C[C@H]4N(C)C3)(C(C)C)C(=O)N12`, the Potency result is “inactive”.

For the molecule `O=C(CCl)c1ccc(Oc2ccc(C(=O)CCl)cc2)cc1`, the Potency result was “inactive”.

As for `CCCC(=O)OC(C(Cl)(Cl)Cl)P(=O)(OC)OC` (stereo not given), the Potency result was “inactive”.

Consider `O=C(O)CCCO`, for which the Potency entry was “inactive”.

Take `C/C=C(\CC)C(=O)NC(N)=O`: the Potency entry is “inactive”.

Turning to `CC(Cc1ccccc1)NC=O` (stereo not given), the Potency result is “inactive”.

In the case of `C[C@@H]1[C@@H]2Cc3ccc(O)cc3[C@@]1(C)CCN2CCc1ccccc1`, the Potency entry is “inactive”.

On to `c1ccc2c(c1)Sc1ccccc1N2C[C@@H]1CN2CCC1CC2`, for which the Potency entry is “inactive”.

With `COc1ccc2c(c1)C13CCCC[C@@H]1C(C2)N(C)CC3` (stereo not given in full), the Potency result is “inactive”.

On to `N#CC1(N2CCCCC2)CCCCC1`, for which the Potency result is “inactive”.
